# Reference: PubChem BioAssay AID488890 (Southern Research Specialized Biocontainment Screening …, 2010)
# Screen size: about 320,000 compounds; about 1,300 (0.41%) were called active. About 3% were inconclusive and are not listed. No rule for the calls is given here. A selection follows. Entries with a potency or affinity are not part of this list.
# Assay: growth inhibition of non-replicating M. tuberculosis (AID 488890);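 also: plate controls were DMSO cells for no effect and high antibiotic wells for full effect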
# Settings: Mycobacterium tuberculosis non-replicating, at 25 µM, stronger effect = higher value
row,Compound,inhibition [%]
1,O=C(COC(=O)c1ccc([N+](=O)[O-])o1)NCCCc1ccccc1,73.4
2,O=C(OCC(=O)N1CCCC1)c1cccc(Br)c1,67.8
3,O=C(COC(=O)c1ccc(Br)o1)NCCNC(=O)COC(=O)c1ccc(Br)o1,0.38
4,O=C(OCC(=O)N1CCCC1)c1cc([N+](=O)[O-])ccc1Cl,67.6
5,Nc1cccc(CP(=O)(c2ccccc2)c2ccccc2)c1,1.01
6,COc1cc(NC(=O)c2ccccc2-n2cnnn2)cc(OC)c1,10.3
7,COc1ccc(C2C(C(C)=O)=C(O)C(=O)N2c2ccc(Br)cc2)cc1 (stereo not drawn),29.9
8,COC(=O)CSc1nnc(-c2ccncc2)o1,-0.32
9,COC(=O)c1ccc(CSc2nnc(-c3ccncc3)n2Cc2ccccc2)o1,12.6
10,Cc1ccc(OCC(=O)OC(C)C(=O)NC2CCCCC2C)cc1C (stereo not drawn),65.7
11,Cc1c(C(=O)NCc2ccccc2CN2CCCC2)oc2ccc(F)cc12,42
12,O=C(NCc1ccccc1)c1nc2ccccc2s1,79.5
13,COc1ccc(OC)c(NC(=O)c2nc3ccccc3s2)c1,-0.73
14,COc1ccc(NC(=O)Nc2nc3ccccc3s2)cc1,-4.36
15,Cc1nc(C)c(C(=O)Nc2ccccc2)s1,-13.4
16,O=C(NCc1ccco1)c1cccnc1-c1nc2ccccc2s1,27.7
17,Cc1nc(Cl)sc1C(=O)Nc1ccccc1,-6.17
18,CN(C(=O)COC(=O)CSc1cc(Cl)ccc1Cl)c1c(N)n(Cc2ccccc2)c(=O)[nH]c1=O,7.95
19,COc1ccc(CC2C(=O)OC(C)(C)OC2=O)c(Cl)c1OC,-14.3
20,CCCC1=C(C(=O)OCC)C(c2cccnc2)n2nc(C)nc2N1 (stereo not drawn),-11.9
21,COCCn1c(=O)c2c(nc3n2CC(C)CN3CCc2ccccc2)n(C)c1=O (stereo not drawn),22.9
22,Cc1[nH]c(=O)[nH]c(=O)c1S(=O)(=O)N1CCN(c2ccccc2F)CC1,-5.44
23,COc1ccc(OC)c(C(=O)c2oc3ccccc3c2NC(C)=O)c1,-5.83
24,CCOC(=O)c1sc(=S)n(-c2ccc3c(c2)OCO3)c1N,1.96
25,N/C(=N\OC(=O)c1ccc(Cl)cc1)c1ccc(Cl)cc1,69.9

row,Compound,inhibition [%]
1,N/C(=N\OC(=O)c1ccccc1Cl)c1ccccn1,-3.97
2,N/C(=N\OC(=O)c1ccc(Cl)cc1)c1ccccn1,28.3
3,N/C(=N\OC(=O)c1ccccc1Cl)c1cccc([N+](=O)[O-])c1,66.7
4,C=CCOC(=O)c1cn(CC)c2nc(C)ccc2c1=O,-10.5
5,CCOC(=O)C1(Cc2cccc(Cl)c2)CCCN(C(=O)c2ccoc2C)C1 (stereo not drawn),33.8
6,CCOC(=O)NC(CC(=O)O)c1ccc(OC)cc1 (stereo not drawn),-4.02
7,CCn1c(C)nc2cc(C(=O)N/N=C/c3ccc(N4CCOCC4)cc3)ccc21,33
8,CN1CCN(C2Cc3ccccc3Sc3ccc(Cl)cc32)CC1 (stereo not drawn),76.8
9,c1ccc2c(c1)CC(N1CCCCC1)c1ccccc1S2 (stereo not drawn),72.9
10,CCOC(=O)C1(Cc2ccc(OC)cc2)CCN(C(=O)c2cncs2)CC1,-27.1
11,CCOC(=O)c1ccc(NC(=O)NCc2ccncc2)cc1,15.4
12,CCc1ccc(N2C(=O)c3cc(N4CCOCC4)c([N+](=O)[O-])cc3C2=O)cc1,1.14
13,O=[N+]([O-])c1ccc(CSc2nnc3ccccn23)cc1,1.79
14,CCc1ccc(NC(=O)CCCn2nc(CC)n3c(cc4occc43)c2=O)cc1,21.1
15,CSc1ccc(CCNC(=O)CCc2nnc3ccc(N4CCC5(CC4)OCCO5)nn23)cc1,11.6
16,Cc1nc2ccc([N+](=O)[O-])cc2c(=O)n1Cc1ccc(Br)cc1,-9.44
17,Cc1ccc(-c2nc3ccc(Cl)cc3c(=O)n2O)cc1,69.6
18,Cc1nc2ccc([N+](=O)[O-])cc2c(=O)n1Cc1ccc(Cl)cc1,-5.97
19,COc1ccccc1-c1nc2ccc(Cl)cc2c(=O)n1O,11.4
20,O=C(Nn1c(-c2ccc(Br)cc2)nc2ccccc2c1=O)c1ccc([N+](=O)[O-])cc1,20.4
21,O=c1c2ccccc2nc(-c2ccc([N+](=O)[O-])cc2)n1-c1ccccc1,-1.75
22,Nn1c(-c2ccccc2)nc2cc(Cl)ccc2c1=O,-0.74
23,Cc1nc2ccc(Cl)cc2c(=O)n1-c1ccc([N+](=O)[O-])cc1,36.5
24,CCCNC(=O)c1ccc(Cn2c(=S)[nH]c3c([nH]c4ccc(OC)cc43)c2=O)cc1,-43.9
25,CC1Cc2cc(S(=O)(=O)N3CCN(c4ccccc4F)CC3)ccc2N1C(=O)C1CC1 (stereo not drawn),31.8

row,Compound,inhibition [%]
1,CC1Sc2ccc(S(=O)(=O)CCC(=O)N3CCN(c4ccccc4)CC3)cc2NC1=O (stereo not drawn),12.1
2,COC(=O)C1=C(C)NC(=O)CC1c1cc2c(cc1Br)OCO2 (stereo not drawn),-0.49
3,Cc1ccccc1C(=O)N1CCN(c2ncccn2)CC1,-10.1
4,CCOC(=O)c1ccc(S(=O)(=O)NC2CC2)cc1,0.31
5,COc1ccc(COC(=O)CN2C(=O)NC3(CC(C)CC(C)(C)C3)C2=O)cc1F (stereo not drawn),7.47
6,CC(C)C[C@H](NC(=O)c1nc[nH]c1C(=O)NCCCCCN)C(=O)OCc1ccccc1,18.5
7,CCN(CC(=O)Nc1ccc(OC)cc1)C(=O)c1cc2c(s1)CCCCC2,12.4
8,CSc1nnc(SCC(=O)Nc2ccc3[nH]c(=O)[nH]c3c2)s1,-17
9,COc1ccccc1NC(=O)CN1C(=O)COc2ccc(S(=O)(=O)N3CCC(C)CC3)cc21,9.4
10,O=S(=O)(c1cccc2nsnc12)N1CCc2ccccc2C1,3.1
11,CC1CCCN(CCOCCSc2ccccc2)C1 (stereo not drawn),13.4
12,Clc1ccc(SCCCN2CCCCC2)cc1,5.39
13,COc1ccc(S(=O)(=O)N2CCCC(C(=O)NC3CCCCC3)C2)cc1 (stereo not drawn),-6.21
14,CCOC(=O)CN(C#N)c1nc(C)cc(C)n1,1.75
15,COC(=O)CN(C#N)c1nc(OC)nc(N(C)C)n1,2.2
16,CN(c1cccc(Cl)c1)S(=O)(=O)c1cccc(C(=O)Nc2nc3ccccc3[nH]2)c1,7.4
17,CCOc1ccccc1OCCCC(=O)Nc1nc2ccccc2[nH]1,12.7
18,O=C(COc1ccccc1C(=O)O)Nc1cccc2ccccc12,15.8
19,COc1ccc(Cl)cc1C(=O)Nc1nc2ccccc2[nH]1,62.4
20,COc1ccc(C(=O)Nc2nc3ccccc3[nH]2)cc1OC,22.2
21,O=C(COc1cccc2ccccc12)Nc1cc(Cl)ccc1C(=O)O,69.4
22,CCOc1ccccc1OCC(=O)Nc1nc2ccccc2[nH]1,34.2
23,O=C(COc1ccccc1)Nc1nc2ccccc2[nH]1,75.5
